The values below come from PubChem BioAssay.

Calls of active or inactive are those of the source. Unless noted, how the calls were made is not given here.

Assay [1] is described as follows: anti-His antibody binders, primary screen, artefact control for SMM control protein annotation, biochemical, small-molecule microarray, 635 nm fluorescence (AID 1128).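 Further: score merges feature fluorescence with signal-to-noise for each printed compound spot.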 The conditions noted are these: anti-His Alexa647 antibody binding, higher = more signal.
Assay [2] has as its system Human papillomavirus type 1a E7 protein (residues 1-88). The assay is described as follows: HPV1a E7 small-molecule binders, primary screen, biochemical, small-molecule microarray, residues 1-88, 635 nm (AID 1129). The conditions noted are these: small-molecule microarray binding, fluorescence 635 nm; higher = more signal.
Assay [3] deals with Focal adhesion kinase 1 (Homo sapiens) (UniProt Q05397). The assay is described as follows: small-molecule microarray binders of FAK, primary screen, biochemical, 635/667 nm fluorescence, BSA, DTT (AID 1130).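 Further: composite of spot emission at 667 nm and signal to noise over triplicate slides.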 The following applies: PTK2 binding, 635 nm fluorescence, higher = more signal.
For assay [4], the system named is Fibrinogen (Alexa647-labelled). The assay is described as follows: fibrinogen binders on compound microarrays, profiling panel, artefact control for SMM control-protein annotation, biochemical, small-molecule microarray, 635/667 nm fluorescence (AID 1131).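 Further: z-score merges 667 nm fluorescence with per-spot signal-to-noise over triplicate slides.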 The following applies: fibrinogen-A647 binding fluorescence, higher = more signal.
Assay [5] concerns the target Follistatin (Homo sapiens) (UniProt P19883). The assay is described as follows: follistatin binders on small-molecule microarrays, primary screen, biochemical, small-molecule microarray, 635/667 nm fluorescence (AID 1132). The following applies: FST binding, 635 nm fluorescence, higher = more signal.
Assay [6] deals with Fibroblast growth factor 2 (Homo sapiens) (UniProt P09038). Kind of assay: FGF2 binders on small-molecule microarrays, primary screen, biochemical, small-molecule microarray, 635/667 nm fluorescence (AID 1133). The following applies: small-molecule microarray binding, FGF2, fluorescence 635/667; higher = more signal.
Assay [7] is described as follows: mitochondrial membrane potential change in A549 cells, profiling panel, cell-based, JC-1 fluorescence, basal, 24 h, 100 nL (AID 1138).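 Further: A549 lung adenocarcinoma cells under basal conditions with no added stimulus; test concentration not given here.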 The conditions noted are these: higher = more signal.
For another assay, the system named is Lefty1. The assay is described as follows: Lefty1 binders on small-molecule microarrays, primary screen, biochemical, small-molecule microarray, 635/667 nm fluorescence (AID 1139). The following applies: small-molecule microarray binding, fluorescence 635/667; higher = more signal.
Assay [8] concerns wheat germ agglutinin (Triticum aestivum), Alexa647-labelled. The assay is described as follows: wheat germ agglutinin binders on compound microarrays, profiling panel, artefact control for SMM control-protein annotation, biochemical, small-molecule microarray, 635/667 nm fluorescence (AID 1140).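 Further: score merges 667 nm feature emission with signal to noise over triplicate slides.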 The following applies: WGA-A647 binding, 635 nm fluorescence, higher = more signal.
Assay [9] deals with Luciferin 4-monooxygenase (Photinus pyralis) (UniProt P08659). The assay is described as follows: firefly luciferase enzyme inhibitors, primary screen, biochemical, luminescence, purified enzyme, 2006 set (AID 1141).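 Further: cell-free assay with purified firefly luciferase at 100 ng per well in PBS; test concentration not given here.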 The following applies: SteadyGlo luminescence, 30 min, higher = more signal, called active from +8 up or from −8 down.
Assay [10] concerns Wnt5a (protein binding on small-molecule microarray). Kind of assay: Wnt5a binders on small-molecule microarray, primary screen, biophysical, 635/667 nm fluorescence (AID 1142).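 Further: fluorescence read at 667 nm with signal to noise per printed feature.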 The following applies: 635 nm fluorescence, higher = more signal.
Assay [11] can be described thus: cell viability in Huh7 cells, primary screen, cytotoxicity control for HCV replication inhibitor project, CellTiter-Glo luminescence, basal, 48 h (AID 1143).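 Further: Huh7 hepatoma cells carrying a hepatitis C replication reporter with no stimulus; test concentration not given here.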 The conditions noted are these: Huh7 HCV replicon, higher = more signal, called active from +8 up or from −8 down. For orientation: In ATP-based viability assays light output follows the ATP content of the culture.

Assay [12] in a line: P. aeruginosa biofilm formation inhibitors, primary screen, PAO1 strain, BacTiter-Glo luminescence, LB-PBS (AID 1144). The conditions noted are these: 12 h, higher = more signal.
The nature of assay [13]: CREB reporter modulators without forskolin, primary screen, cell-based, PC12, CRE-LacZ reporter, unstimulated (AID 1145). The following applies: no forskolin, luminescence, 4.5 h, higher = more signal, called active from +8 up or from −8 down.
The nature of assay [14]: CREB reporter modulators under forskolin, primary screen, cell-based, PC12, CRE-LacZ reporter, forskolin-stimulated (AID 1146).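 Further: PC12 cells with 6xCRE LacZ reporter stimulated by forskolin 10 µM; beta-galactosidase reporter signal reflecting CREB driven transcription.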 The following applies: luminescence, 4.5 h, higher = more signal, called active from +8 up or from −8 down.
The target of assay [15] is Streptavidin (Streptomyces avidinii) (UniProt P22629). The assay is described as follows: streptavidin binders on small-molecule microarray, primary screen, artefact control for SMM compound annotation, biophysical, 635/667 nm fluorescence (AID 1147).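 Further: signal reflects streptavidin binding to arrayed compounds as a control protein.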 The following applies: streptavidin binding, higher = more signal.
Assay [16] is described as follows: small-molecule binders of probe aInhba, primary screen, biochemical, small-molecule microarray, 635/667 nm fluorescence (AID 1148).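 Further: score merges 667nm spot fluorescence with signal-to-noise for antibody binding to printed compounds.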 The following applies: higher = more signal.
In assay [17] the target is Torsin-1A (Homo sapiens) (UniProt O14656). The assay is described as follows: torsin A binders from cell lysate, primary screen, small-molecule microarray, wild-type, 635/667 nm (AID 1149). The conditions noted are these: COS7 hTOR1A-WT lysate, 635 nm fluorescence, higher = more signal.
For assay [18] the target is unchanged. The assay is described as follows: small-molecule binders of mutant TOR1A in lysate, primary screen, cell lysate, small-molecule microarray, COS7 lysate, 635/667 nm fluorescence (AID 1150).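 Further: score pools 667 nm emission and signal to noise measuring lysate protein binding.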 The following applies: COS7 hTOR1A mutant lysate, 635 nm fluorescence, higher = more signal.
Assay [19] concerns Sonic hedgehog protein (Shh). The assay is described as follows: small-molecule binders of Shh protein, primary screen, biochemical, small-molecule microarray, 635/667 nm fluorescence (AID 1151).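 Further: Shh protein binding to compounds spotted on small-molecule microarray slides; score combines spot fluorescence intensity with signal-to-noise across triplicate slides.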 The following applies: small-molecule microarray binding, 635 nm fluorescence; higher = more signal.

Focal adhesion kinase 1 (Homo sapiens), sequence (Q05397 whole entry, looked up): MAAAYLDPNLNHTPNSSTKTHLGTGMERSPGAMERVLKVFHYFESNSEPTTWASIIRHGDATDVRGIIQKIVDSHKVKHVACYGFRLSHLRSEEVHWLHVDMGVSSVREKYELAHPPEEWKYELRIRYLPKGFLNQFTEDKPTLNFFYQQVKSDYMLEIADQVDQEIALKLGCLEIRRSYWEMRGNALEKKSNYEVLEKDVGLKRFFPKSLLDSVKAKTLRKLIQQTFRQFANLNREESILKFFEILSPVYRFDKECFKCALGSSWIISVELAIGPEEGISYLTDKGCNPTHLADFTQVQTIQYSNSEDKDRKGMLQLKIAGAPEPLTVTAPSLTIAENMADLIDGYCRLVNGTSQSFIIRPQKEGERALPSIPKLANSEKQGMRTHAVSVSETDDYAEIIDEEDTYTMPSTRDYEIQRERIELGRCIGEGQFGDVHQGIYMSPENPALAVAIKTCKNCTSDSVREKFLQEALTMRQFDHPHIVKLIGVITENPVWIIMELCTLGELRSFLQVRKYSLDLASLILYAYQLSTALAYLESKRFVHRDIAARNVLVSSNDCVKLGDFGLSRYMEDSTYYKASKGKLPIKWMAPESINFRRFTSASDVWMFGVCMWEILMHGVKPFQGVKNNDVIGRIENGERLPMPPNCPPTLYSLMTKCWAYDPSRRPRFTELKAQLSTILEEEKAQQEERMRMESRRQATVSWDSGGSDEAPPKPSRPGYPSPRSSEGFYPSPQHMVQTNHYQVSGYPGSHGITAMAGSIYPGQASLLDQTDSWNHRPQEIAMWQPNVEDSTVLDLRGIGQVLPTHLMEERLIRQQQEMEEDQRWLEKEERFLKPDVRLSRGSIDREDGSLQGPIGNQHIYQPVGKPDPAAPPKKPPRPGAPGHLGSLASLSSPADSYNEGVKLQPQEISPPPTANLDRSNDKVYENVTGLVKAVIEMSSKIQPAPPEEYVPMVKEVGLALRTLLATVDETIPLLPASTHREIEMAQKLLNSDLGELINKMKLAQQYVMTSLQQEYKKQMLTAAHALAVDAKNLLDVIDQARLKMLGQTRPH
Streptavidin (Streptomyces avidinii), sequence (P22629 whole entry, looked up): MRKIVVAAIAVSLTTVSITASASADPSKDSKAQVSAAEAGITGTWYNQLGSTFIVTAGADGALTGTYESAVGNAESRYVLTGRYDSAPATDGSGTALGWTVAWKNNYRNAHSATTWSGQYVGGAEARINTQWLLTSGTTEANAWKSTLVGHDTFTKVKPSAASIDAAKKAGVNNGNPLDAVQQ
Luciferin 4-monooxygenase (Photinus pyralis), sequence (P08659 whole entry, looked up): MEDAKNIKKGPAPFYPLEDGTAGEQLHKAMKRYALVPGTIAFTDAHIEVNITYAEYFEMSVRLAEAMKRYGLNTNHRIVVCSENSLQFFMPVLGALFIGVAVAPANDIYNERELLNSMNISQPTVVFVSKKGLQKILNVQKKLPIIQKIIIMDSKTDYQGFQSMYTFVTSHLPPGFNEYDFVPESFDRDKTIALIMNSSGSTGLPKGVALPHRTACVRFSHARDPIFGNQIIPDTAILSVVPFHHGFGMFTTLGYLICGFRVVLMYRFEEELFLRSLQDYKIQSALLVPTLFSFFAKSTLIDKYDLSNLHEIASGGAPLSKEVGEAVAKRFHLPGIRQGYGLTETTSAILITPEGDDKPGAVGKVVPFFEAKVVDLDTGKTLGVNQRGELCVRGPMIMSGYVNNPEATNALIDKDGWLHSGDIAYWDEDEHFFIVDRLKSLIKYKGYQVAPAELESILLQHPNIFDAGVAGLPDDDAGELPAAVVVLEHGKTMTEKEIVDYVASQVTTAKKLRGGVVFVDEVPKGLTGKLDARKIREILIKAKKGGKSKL
Fibroblast growth factor 2 (Homo sapiens), sequence (P09038 whole entry, looked up): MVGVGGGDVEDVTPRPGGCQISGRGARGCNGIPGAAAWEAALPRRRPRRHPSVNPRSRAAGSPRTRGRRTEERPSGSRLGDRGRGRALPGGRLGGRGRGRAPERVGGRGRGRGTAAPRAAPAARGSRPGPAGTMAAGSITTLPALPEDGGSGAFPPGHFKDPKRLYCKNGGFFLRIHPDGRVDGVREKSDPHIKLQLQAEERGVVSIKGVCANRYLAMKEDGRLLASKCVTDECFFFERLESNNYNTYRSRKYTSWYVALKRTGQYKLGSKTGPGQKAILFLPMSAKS
Follistatin (Homo sapiens), sequence (P19883 whole entry, looked up): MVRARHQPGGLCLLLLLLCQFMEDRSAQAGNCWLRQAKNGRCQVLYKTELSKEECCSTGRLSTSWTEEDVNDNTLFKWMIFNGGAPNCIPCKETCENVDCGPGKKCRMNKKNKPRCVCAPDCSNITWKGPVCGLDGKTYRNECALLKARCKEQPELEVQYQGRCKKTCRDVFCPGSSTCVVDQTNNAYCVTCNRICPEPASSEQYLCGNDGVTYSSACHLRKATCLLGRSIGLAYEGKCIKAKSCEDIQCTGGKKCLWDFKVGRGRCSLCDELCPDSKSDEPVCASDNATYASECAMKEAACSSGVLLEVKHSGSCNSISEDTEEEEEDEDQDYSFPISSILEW
Torsin-1A (Homo sapiens), sequence (O14656 whole entry, looked up): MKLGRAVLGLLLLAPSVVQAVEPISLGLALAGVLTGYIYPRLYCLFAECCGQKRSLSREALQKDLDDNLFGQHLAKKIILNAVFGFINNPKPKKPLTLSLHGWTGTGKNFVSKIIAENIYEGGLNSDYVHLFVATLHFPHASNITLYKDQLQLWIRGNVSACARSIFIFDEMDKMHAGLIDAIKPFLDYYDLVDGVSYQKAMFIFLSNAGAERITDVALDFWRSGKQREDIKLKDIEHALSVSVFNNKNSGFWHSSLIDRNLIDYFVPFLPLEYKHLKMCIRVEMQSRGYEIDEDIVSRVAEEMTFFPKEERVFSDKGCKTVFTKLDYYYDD

As to `CCCCCCCCCCC(O)C1C=CC2C(=O)N(c3ccccc3)C(=O)C2N1Nc1ccc([N+](=O)[O-])cc1` (stereo not given), the composite z-score in [1] is 0.774; in assay [2] it was 1.22; in assay [3], 0.525; in assay [4] it was 0.992; in assay [5], 0.8; in assay [6], 0.378. The composite z-score in the assay on Lefty1 was 0.371; in assay [8], 0.56; in [10], 0.207; in assay [15] it was 0.811; in [16], -0.0059; with Torsin-1A (Homo sapiens) [17], 0.0415. Further, the composite z-score was found to be 0.227 in the assay with Torsin-1A (Homo sapiens) [18] and 0.358 in assay [19]. For the same compound, the z-score was 2.09 in assay [7]; 1.86 (inactive) in [9]; -2.71 (inactive) in [11]; -0.214 (inactive) in assay [12]; 0.285 (inactive) in [13]; 0.925 (inactive) in assay [14].
As for `C[n+]1ccc2ccc(O)cc2c1`, the composite z-score in assay [1] is 1.81; in [2], -0.495; in assay [3], 0.132; in [4], -0.399; in assay [5], 1.37; in assay [6] it was 1.68. In addition, the composite z-score in the assay on Lefty1 is 1.54; in assay [8] it was -0.37; in assay [10] it was 0.247; in [15], -0.426; in [16] it was -0.0405; in the assay with Torsin-1A (Homo sapiens) [17], 2.27. Also, the values for the composite z-score (with Torsin-1A (Homo sapiens) [18]; in assay [19]) were 1.19 and 1.95, respectively. Moreover, the z-score in assay [7] was -0.924; in assay [9], 0.591 (inactive); in [11], -0.289 (inactive); in assay [12], 0.125 (inactive); in [13] it was 0.389 (inactive); in assay [14] it was -0.287 (inactive).
With `[N-]=[N+]=NCc1ccccc1[C@H]1OC(c2ccc(OCCCO)cc2)=N[C@@]1(Cc1ccccc1)C(=O)O`, the composite z-score is 1.97 in [1]; 0.762 in assay [2]; 0.551 in [3]; 0.472 in assay [4]; 1.31 in assay [5]; 1.42 in assay [6]. Also, the composite z-score with Lefty1 is 0.195; in assay [8] it was 0.611; in [10], 0.631; in assay [15] it was 1.37; in [16], -0.0477; in the assay with Torsin-1A (Homo sapiens) [17], 0.112. Also, the composite z-score with Torsin-1A (Homo sapiens) [18] was 0.381; in [19], -0.22. Besides, the z-score in [7] is -0.0378; in assay [9] it was -0.0016 (inactive); in assay [11] it was -1.01 (inactive); in assay [12], 0.564 (inactive); in assay [13], -1.19 (inactive); in assay [14] it was -0.609 (inactive).
Turning to `O=C1OCCC=C[C@H]2OC34C=CCN(CCN5CCOCC5)C(=O)[C@H]3N(CCO)C(=O)[C@@H]4C12` (stereo not given in full), the composite z-score was 1.07 in assay [1]; -0.793 in [2]; -0.379 in assay [3]; 0.236 in assay [4]; 1.11 in [5]; 0.785 in assay [6]. The composite z-score is 0.648 in the assay on Lefty1; 0.418 in assay [8]; -0.141 in assay [10]; -0.983 in assay [15]; -0.168 in assay [16]; -0.23 with Torsin-1A (Homo sapiens) [17]. Further, the values for the composite z-score (with Torsin-1A (Homo sapiens) [18]; in assay [19]) were 0.0141 and 0.731, respectively. Besides, the z-score is -0.849 in assay [7]; -0.0527 (inactive) in assay [9]; 0.473 (inactive) in assay [11]; 0.329 (inactive) in assay [12]; -0.358 (inactive) in assay [13]; -0.0338 (inactive) in assay [14].
Take `CCCCC(=C=CC[C@H](O)c1ccccc1OCCO)C[C@H](O)c1cc(Cl)cc(Cl)c1O`: the composite z-score in [1] was 1.02; in [2] it was 0.955; in assay [3] it was 0.305; in assay [4], 0.517; in [5], 0.698; in assay [6], 0.28. In addition, the composite z-score in the assay with Lefty1 was 0.249; in [8] it was 0.0162; in [10], 0.121; in [15], -0.18; in assay [16] it was -0.0471; in the assay with Torsin-1A (Homo sapiens) [17], 0.873. For the same compound, the composite z-score with Torsin-1A (Homo sapiens) [18] worked out at 0.234; in [19], 0.66. In addition, the z-score in assay [7] is -0.343; in [9], -1.27 (inactive); in [11] it was -0.433 (inactive); in assay [12], -0.0417 (inactive); in [13], 7.91 (inactive); in assay [14], 1.57 (inactive).
